Assay results taken from PubChem BioAssay (EPA / NIEHS).
Calls of active or inactive are those of the source. The calls were made as follows: active = hit-call score of the fitted dose curve at least 0.9, where 1 is the maximum; inactive = score below 0.9.

Tests used:
[1] = CEETOX_H295R_PROG: CeeTox H295R High-throughput Steroidogenesis Assay for Progesterone (PROG) (AID 2283442); conditions: actives raise or lower the signal;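 as to AC50: human H295R adrenal cells primed with 10 µM forskolin before dosing; progesterone secreted into medium by H295R cells measured by HPLC-MS/MS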
How it was run: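 Steps: seed H295R cells and let them adhere overnight; prime 48 h with 10 uM forskolin; dose with compound in DMSO at 0.1% final for 48 h; extract medium steroids with MTBE; measure progesterone by LC-MS/MS. MTT viability was run in the same wells.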

[2] = read-out: Tumor necrosis factor receptor superfamily member 6 (Homo sapiens) (UniProt P25445); experiment: LTEA_HepaRG_FAS: Life Technologies and Expression Analysis (LTEA) Assay for Fas cell surface death receptor (FAS) using HepaRG (AID 2283447); conditions: mRNA level, 48 h; actives raise or lower the signal
How it was run: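 Differentiated human HepaRG cells, pre-cultured 48 h, were exposed in duplicate for 48 h to 8-point half-log concentrations (top 100 uM, 0.5% DMSO) in serum-free induction medium; FAS mRNA measured by qRT-PCR, normalized to ACTB/GAPDH/POLR2A, bidirectional fit versus DMSO.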

[3] = read-out: Cyclin D2 (CCND2), CCND2 (gene 894); experiment: LTEA_HepaRG_CCND2: Life Technologies and Expression Analysis (LTEA) Assay for Cyclin D2 (CCND2) using HepaRG (AID 2283449); conditions: mRNA level, 48 h; actives raise or lower the signal;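 also: CCND2 transcript measured by TaqMan qRT-PCR and normalised to three housekeeping genes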
How it was run: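 In this HepaRG study, an eight-point concentration series (max 100 uM, 0.5% DMSO) is applied for 48 h. CCND2 mRNA change is derived by qRT-PCR normalised to ACTB, GAPDH and POLR2A.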

[4] = read-out: Cyclin Dependent Kinase Inhibitor 1A (CDKN1A), CDKN1A (gene 1026); experiment: LTEA_HepaRG_CDKN1A: Life Technologies and Expression Analysis (LTEA) Assay for Cyclin Dependent Kinase Inhibitor 1A (CDKN1A) using HepaRG (AID 2283450); conditions: mRNA level, 48 h; actives raise or lower the signal
How it was run: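 Read-out is CDKN1A mRNA by TaqMan qRT-PCR, normalized to three housekeeping genes and fitted in both directions against the DMSO baseline. Human HepaRG cells were treated 48 h with test chemicals up to 100 uM in half-log steps, 0.5% DMSO.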

[5] = read-out: catalase (CAT), CAT (gene 847); experiment: LTEA_HepaRG_CAT: Life Technologies and Expression Analysis (LTEA) Assay for catalase (CAT) using HepaRG (AID 2283452); conditions: mRNA level, 48 h; actives raise or lower the signal;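 as to AC50: TaqMan qRT-PCR signal normalized to ACTB GAPDH and POLR2A housekeeping genes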
How it was run: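 Differentiated HepaRG cells in serum-free induction medium were dosed 48 h in duplicate, eight half-log concentrations from 100 uM in 0.5% DMSO. Transcript measured by TaqMan qRT-PCR, normalised to ACTB/GAPDH/POLR2A, fitted bidirectionally against DMSO.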

[6] = read-out: flavin-containing dimethylaniline monooxygenases 3 (FMO3), FMO3 (gene 2328); experiment: LTEA_HepaRG_FMO3: Life Technologies and Expression Analysis (LTEA) Assay for flavin-containing dimethylaniline monooxygenases 3 (FMO3) using HepaRG (AID 2283453); conditions: mRNA level, 48 h; actives raise or lower the signal;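 as to AC50: FMO3 transcript by TaqMan qRT-PCR normalized to ACTB GAPDH and POLR2A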
How it was run: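 FMO3 transcript quantified by TaqMan qRT-PCR against three housekeeping genes after 48 h chemical exposure of HepaRG cells. Eight-point half-log series, top 100 uM, 0.5% DMSO vehicle; phenobarbital 1mM induction control; up- or down-regulation fitted.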

[7] = read-out: Cytochrome P450 (CYP1A1), CYP1A1 (gene 1543); experiment: LTEA_HepaRG_CYP1A1: Life Technologies and Expression Analysis (LTEA) Assay for Cytochrome P450 (CYP1A1) using HepaRG (AID 2283454); conditions: mRNA level, 48 h; actives raise or lower the signal
How it was run: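 HepaRG, 48 h post-plating switched to serum-free induction medium; 8-pt conc-response (top 100 uM, half-log, 0.5% DMSO), duplicates, 48 h. Lysis in RLT, TaqMan qRT-PCR for CYP1A1; gain or loss vs DMSO.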

[8] = read-out: CFLAR gene, CFLAR (gene 8837); experiment: LTEA_HepaRG_CFLAR: Life Technologies and Expression Analysis (LTEA) Assay for CFLAR gene using HepaRG (AID 2283455); conditions: mRNA level, 48 h; actives raise or lower the signal
How it was run: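 Gain- or loss-of-signal changes in CFLAR transcript were fitted bidirectionally relative to 0.5% DMSO. Cells (HepaRG, duplicate wells) were dosed for 48 h across eight half-log concentrations topping at 100 uM; quantitation by TaqMan qRT-PCR.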

[9] = read-out: Forkhead box O1 (FOXO1), FOXO1 (gene 2308); experiment: LTEA_HepaRG_FOXO1: Life Technologies and Expression Analysis (LTEA) Assay for Forkhead box O1 (FOXO1) using HepaRG (AID 2283456); conditions: mRNA level, 48 h; actives raise or lower the signal
How it was run: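 Using one lot of HepaRG hepatic cells kept in 0.5% DMSO, the team applied test chemicals in duplicate, half-log dilutions from 100 uM, for 48 h. Expression, normalised to ACTB/GAPDH/POLR2A, was compared with vehicle in either direction.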

[10] = read-out: growth arrest and DNA damage 45 (GADD45A), GADD45A (gene 1647); experiment: LTEA_HepaRG_GADD45A: Life Technologies and Expression Analysis (LTEA) Assay for growth arrest and DNA damage 45 (GADD45A) using HepaRG (AID 2283458); conditions: mRNA level, 48 h; actives raise or lower the signal
How it was run: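 Transcript induction or loss, quantified by TaqMan qRT-PCR against three housekeeping genes, is the read-out. HepaRG cells received chemicals for 48 h across eight half-log concentrations from 100 uM in 0.5% DMSO; gain and loss fitted relative to DMSO.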

[11] = read-out: Forkhead box O3 (FOXO3), FOXO3 (gene 2309); experiment: LTEA_HepaRG_FOXO3: Life Technologies and Expression Analysis (LTEA) Assay for Forkhead box O3 (FOXO3) using HepaRG (AID 2283459); conditions: mRNA level, 48 h; actives raise or lower the signal
How it was run: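 Gene-expression endpoint: FOXO3 transcript level by qRT-PCR in HepaRG cultures treated 48 h with chemicals up to 100 uM (half-log, 0.5% DMSO vehicle).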

[12] = read-out: ABC Transporter (ABCB1), ABCB1 (gene 5243); experiment: LTEA_HepaRG_ABCB1: Life Technologies and Expression Analysis (LTEA) Assay for ABC Transporter (ABCB1) using HepaRG (AID 2283460); conditions: mRNA level, 48 h; actives raise or lower the signal
How it was run: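 Human liver HepaRG line treated 48 h with up to 100 uM compound (eight half-log points, 0.5% DMSO); ABCB1 mRNA change fitted bidirectionally against DMSO controls.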

[13] = read-out: growth arrest and DNA damage 45 (GADD45B), GADD45B (gene 4616); experiment: LTEA_HepaRG_GADD45B: Life Technologies and Expression Analysis (LTEA) Assay for growth arrest and DNA damage 45 (GADD45B) using HepaRG (AID 2283461); conditions: mRNA level, 48 h; actives raise or lower the signal
How it was run: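 HepaRG, ~100,000 cells/well, 48 h plating; serum-free induction medium; cpd 100 uM top, half-log x8, 0.5% DMSO, duplicate, 48 h; lysis in RLT, RNA isolation, qRT-PCR; norm ACTB/GAPDH/POLR2A; bidirectional fit vs DMSO.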

[14] = read-out: ABC Transporter (ABCC3), ABCC3 (gene 8714); experiment: LTEA_HepaRG_ABCC3: Life Technologies and Expression Analysis (LTEA) Assay for ABC Transporter (ABCC3) using HepaRG (AID 2283462); conditions: mRNA level, 48 h; actives raise or lower the signal
How it was run: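 Human HepaRG, 48 h dosing, 8-pt half-log series from 100 uM, 0.5% DMSO vehicle, duplicates. ABCC3 mRNA by TaqMan qRT-PCR, housekeeping-normalized; bidirectional curve fit vs DMSO.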

[15] = read-out: ABC Transporter (ABCB11), ABCB11 (gene 8647); experiment: LTEA_HepaRG_ABCB11: Life Technologies and Expression Analysis (LTEA) Assay for ABC Transporter (ABCB11) using HepaRG (AID 2283463); conditions: mRNA level, 48 h; actives raise or lower the signal
How it was run: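 Using HepaRG cultures held in 0.5% DMSO, chemicals were tested at half-log dilutions from 100 uM for 48 h. Induction or suppression of ABCB11 mRNA, normalized to ACTB, GAPDH and POLR2A, was fitted bidirectionally against vehicle.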

[16] = read-out: ABC Transporter (ABCC2), ABCC2 (gene 1244); experiment: LTEA_HepaRG_ABCC2: Life Technologies and Expression Analysis (LTEA) Assay for ABC Transporter (ABCC2) using HepaRG (AID 2283464); conditions: mRNA level, 48 h; actives raise or lower the signal
How it was run: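 HepaRG, 48 h post-plating; serum-free induction medium; cpd 8-pt, 100 uM top, half-log, 0.5% DMSO, duplicate, 48 h. Readout: ABCC2 mRNA by qRT-PCR, norm. ACTB/GAPDH/POLR2A. Bidirectional fit vs DMSO baseline.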

[17] = read-out: Broad substrate specificity ATP-binding cassette transporter ABCG2 (Homo sapiens) (UniProt Q9UNQ0); experiment: LTEA_HepaRG_ABCG2: Life Technologies and Expression Analysis (LTEA) Assay for ABC Transporter (ABCG2) using HepaRG (AID 2283465); conditions: mRNA level, 48 h; actives raise or lower the signal
How it was run: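 Gene expression of ABCG2 in HepaRG liver cells is quantified by qRT-PCR following 48 h exposure across an eight-point series topping at 100 uM. Values come from bidirectional fitting relative to DMSO vehicle.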

[18] = read-out: Fatty acid synthase (Homo sapiens) (UniProt P49327); experiment: LTEA_HepaRG_FASN: Life Technologies and Expression Analysis (LTEA) Assay for Fatty Acid Synthase (FASN) using HepaRG (AID 2283448); conditions: mRNA level, 48 h; actives raise or lower the signal
How it was run: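 Cells were plated, cultured 48 h, switched to serum-free induction medium, then dosed in duplicate (max 100 uM, half-log dilutions, 0.5% DMSO) for 48 h. RNA was then isolated and FASN quantified by qRT-PCR.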

[19] = read-out: Cyclin D1 (CCND1), CCND1 (gene 595); experiment: LTEA_HepaRG_CCND1: Life Technologies and Expression Analysis (LTEA) Assay for Cyclin D1 (CCND1) using HepaRG (AID 2283451); conditions: mRNA level, 48 h; actives raise or lower the signal;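 also: TaqMan qRT-PCR transcript level normalised to ACTB GAPDH and POLR2A housekeeping genes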
How it was run: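 HepaRG plated 48 h, medium switched to serum-free induction medium, chemicals added in duplicate (top 100 uM, half-log steps, 0.5% DMSO) for 48 h, cells lysed, RNA measured by TaqMan qRT-PCR.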

[20] = CEETOX_H295R_TESTO: CeeTox H295R High-throughput Steroidogenesis Assay for Testosterone (TESTO) (AID 2283457); conditions: actives raise or lower the signal
How it was run: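 H295R, passage ≤10, 48 h dosing; media extracted with MTBE → HPLC-MS/MS for testosterone; 7-pt standard curve sets LLOQ/ULOQ; bidirectional fit vs DMSO; MTT viability same wells.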

Measured: AC50

Sequence of Broad substrate specificity ATP-binding cassette transporter ABCG2 (Homo sapiens) (Q9UNQ0 whole entry, looked up): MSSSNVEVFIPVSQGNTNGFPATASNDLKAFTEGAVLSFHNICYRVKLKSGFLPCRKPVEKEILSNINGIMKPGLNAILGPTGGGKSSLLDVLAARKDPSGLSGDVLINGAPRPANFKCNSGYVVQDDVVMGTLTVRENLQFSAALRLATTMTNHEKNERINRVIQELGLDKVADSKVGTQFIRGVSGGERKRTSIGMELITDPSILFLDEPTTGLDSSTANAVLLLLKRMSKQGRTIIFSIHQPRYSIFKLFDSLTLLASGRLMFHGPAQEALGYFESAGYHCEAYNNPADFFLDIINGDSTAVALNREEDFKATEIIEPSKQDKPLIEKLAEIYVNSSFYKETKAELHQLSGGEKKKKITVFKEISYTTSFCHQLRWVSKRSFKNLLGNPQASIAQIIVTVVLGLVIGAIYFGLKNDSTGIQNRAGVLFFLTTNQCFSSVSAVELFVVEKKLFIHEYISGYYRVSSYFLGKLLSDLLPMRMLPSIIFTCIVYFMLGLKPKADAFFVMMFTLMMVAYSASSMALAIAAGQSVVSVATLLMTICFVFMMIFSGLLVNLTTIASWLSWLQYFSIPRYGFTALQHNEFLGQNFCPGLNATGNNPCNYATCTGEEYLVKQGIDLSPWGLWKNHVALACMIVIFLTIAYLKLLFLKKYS
Sequence of Fatty acid synthase (Homo sapiens) (P49327 whole entry, looked up): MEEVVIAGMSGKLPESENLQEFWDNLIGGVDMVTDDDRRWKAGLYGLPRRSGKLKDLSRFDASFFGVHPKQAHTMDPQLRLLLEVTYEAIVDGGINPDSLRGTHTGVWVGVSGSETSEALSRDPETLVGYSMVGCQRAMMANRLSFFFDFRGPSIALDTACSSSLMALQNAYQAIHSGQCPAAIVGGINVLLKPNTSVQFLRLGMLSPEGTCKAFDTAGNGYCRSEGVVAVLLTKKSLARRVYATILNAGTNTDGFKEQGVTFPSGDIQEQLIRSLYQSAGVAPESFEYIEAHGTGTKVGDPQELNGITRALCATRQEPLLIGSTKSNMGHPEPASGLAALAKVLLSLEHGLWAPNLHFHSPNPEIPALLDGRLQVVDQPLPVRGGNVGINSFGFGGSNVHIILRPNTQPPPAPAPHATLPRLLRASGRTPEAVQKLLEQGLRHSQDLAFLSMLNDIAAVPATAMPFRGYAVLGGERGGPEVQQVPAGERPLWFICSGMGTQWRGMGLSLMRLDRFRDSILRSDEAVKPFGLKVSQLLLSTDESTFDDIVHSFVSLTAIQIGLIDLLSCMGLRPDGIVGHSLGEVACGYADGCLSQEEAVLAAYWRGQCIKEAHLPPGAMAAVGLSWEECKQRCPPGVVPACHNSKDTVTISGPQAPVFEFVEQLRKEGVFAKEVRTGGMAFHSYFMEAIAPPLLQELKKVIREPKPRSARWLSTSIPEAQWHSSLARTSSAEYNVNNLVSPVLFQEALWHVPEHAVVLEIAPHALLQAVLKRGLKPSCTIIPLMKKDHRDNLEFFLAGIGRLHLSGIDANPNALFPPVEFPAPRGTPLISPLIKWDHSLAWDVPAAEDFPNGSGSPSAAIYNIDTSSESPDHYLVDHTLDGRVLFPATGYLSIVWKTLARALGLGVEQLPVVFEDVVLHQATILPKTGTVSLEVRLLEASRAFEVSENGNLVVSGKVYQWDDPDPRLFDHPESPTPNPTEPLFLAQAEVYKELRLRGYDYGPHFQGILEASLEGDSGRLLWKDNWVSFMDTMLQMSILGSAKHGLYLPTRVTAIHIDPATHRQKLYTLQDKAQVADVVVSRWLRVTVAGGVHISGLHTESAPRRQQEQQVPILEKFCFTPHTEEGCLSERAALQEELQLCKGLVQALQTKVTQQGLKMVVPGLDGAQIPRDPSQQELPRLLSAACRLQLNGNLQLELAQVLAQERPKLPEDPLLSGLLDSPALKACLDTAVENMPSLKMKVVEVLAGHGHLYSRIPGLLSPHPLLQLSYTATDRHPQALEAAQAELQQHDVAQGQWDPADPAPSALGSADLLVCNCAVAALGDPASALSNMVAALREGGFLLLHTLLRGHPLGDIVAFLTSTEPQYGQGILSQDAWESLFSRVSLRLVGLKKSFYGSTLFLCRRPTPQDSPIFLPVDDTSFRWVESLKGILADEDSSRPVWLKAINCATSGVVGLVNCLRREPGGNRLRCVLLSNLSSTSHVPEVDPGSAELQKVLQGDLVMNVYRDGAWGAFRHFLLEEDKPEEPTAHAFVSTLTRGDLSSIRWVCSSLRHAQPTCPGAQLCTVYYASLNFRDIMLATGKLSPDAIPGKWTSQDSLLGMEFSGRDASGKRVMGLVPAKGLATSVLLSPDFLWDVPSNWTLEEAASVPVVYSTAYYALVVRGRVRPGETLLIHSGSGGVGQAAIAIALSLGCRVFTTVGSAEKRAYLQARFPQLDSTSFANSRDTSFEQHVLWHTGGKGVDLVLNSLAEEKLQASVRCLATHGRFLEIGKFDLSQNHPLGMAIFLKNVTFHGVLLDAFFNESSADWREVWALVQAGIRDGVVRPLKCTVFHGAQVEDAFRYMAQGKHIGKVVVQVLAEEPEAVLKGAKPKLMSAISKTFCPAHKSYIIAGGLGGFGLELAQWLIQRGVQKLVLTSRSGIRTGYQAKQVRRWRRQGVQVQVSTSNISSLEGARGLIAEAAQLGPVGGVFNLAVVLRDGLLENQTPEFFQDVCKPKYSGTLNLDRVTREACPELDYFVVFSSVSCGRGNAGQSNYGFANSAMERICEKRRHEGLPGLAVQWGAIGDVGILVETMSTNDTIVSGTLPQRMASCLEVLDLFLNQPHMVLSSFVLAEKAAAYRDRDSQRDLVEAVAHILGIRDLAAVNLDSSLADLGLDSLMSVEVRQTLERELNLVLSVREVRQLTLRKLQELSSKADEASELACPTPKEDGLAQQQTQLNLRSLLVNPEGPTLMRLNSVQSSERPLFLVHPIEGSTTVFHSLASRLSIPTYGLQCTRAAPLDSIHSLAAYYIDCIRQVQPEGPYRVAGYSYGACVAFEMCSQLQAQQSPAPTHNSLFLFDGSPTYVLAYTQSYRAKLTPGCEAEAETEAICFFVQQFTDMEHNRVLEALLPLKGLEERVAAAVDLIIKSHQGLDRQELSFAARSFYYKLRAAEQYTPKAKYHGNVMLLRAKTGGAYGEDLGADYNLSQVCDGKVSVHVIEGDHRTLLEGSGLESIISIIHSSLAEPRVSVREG

CCN(Cc1c(F)cccc1Cl)c1c([N+](=O)[O-])cc(C(F)(F)F)cc1[N+](=O)[O-]
active: [6] 50 µM | [7] 14.8 µM | [13] 50 µM | [16] 50 µM | [17] 20.3 µM
not listed: [18] | [19] | [20]
inactive: all other assays above

CCNc1nc(N)nc(Cl)n1
not listed: [18] | [19] | [20]
inactive: all other assays above

C=CCOC(Cn1ccnc1)c1ccc(Cl)cc1Cl (centres undefined)
active: [1] 0.296 µM | [2] 68.9 µM | [18] 38.3 µM | [4] 28.6 µM | [19] 90.5 µM | [5] 33.5 µM | [6] 35.3 µM | [7] 12.1 µM | [8] 79.2 µM | [9] 78.1 µM | [10] 59.1 µM | [13] 91.3 µM | [14] 35.5 µM | [16] 37.9 µM | [17] 2.47 µM
inactive: [3] | [11] | [12]

CC1(C)C(C=C(Cl)Cl)C1C(=O)OCc1cccc(Oc2ccccc2)c1 (centres undefined)
active: [1] 11.5 µM | [7] 35.9 µM
not listed: [18] | [19] | [20]
inactive: all other assays above

CCCCOCCOCCOCc1cc2c(cc1CCC)OCO2
active: [7] 12.9 µM | [12] 4.01 µM | [16] 7.48 µM | [17] 8.84 µM
not listed: [18] | [19]
inactive: all other assays above

CCCCOC(=O)[C@@H](C)Oc1ccc(Oc2ccc(C(F)(F)F)cn2)cc1
active: [7] 50.2 µM | [15] 20.6 µM
not listed: [18] | [19] | [20]
inactive: all other assays above
